The target in experiment [1] is T1, Serine/threonine-protein kinase Nek9 (Homo sapiens) (UniProt Q8TD19).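 Note: each value is a mean percent inhibition of NEK9.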
T1 sequence (whole entry): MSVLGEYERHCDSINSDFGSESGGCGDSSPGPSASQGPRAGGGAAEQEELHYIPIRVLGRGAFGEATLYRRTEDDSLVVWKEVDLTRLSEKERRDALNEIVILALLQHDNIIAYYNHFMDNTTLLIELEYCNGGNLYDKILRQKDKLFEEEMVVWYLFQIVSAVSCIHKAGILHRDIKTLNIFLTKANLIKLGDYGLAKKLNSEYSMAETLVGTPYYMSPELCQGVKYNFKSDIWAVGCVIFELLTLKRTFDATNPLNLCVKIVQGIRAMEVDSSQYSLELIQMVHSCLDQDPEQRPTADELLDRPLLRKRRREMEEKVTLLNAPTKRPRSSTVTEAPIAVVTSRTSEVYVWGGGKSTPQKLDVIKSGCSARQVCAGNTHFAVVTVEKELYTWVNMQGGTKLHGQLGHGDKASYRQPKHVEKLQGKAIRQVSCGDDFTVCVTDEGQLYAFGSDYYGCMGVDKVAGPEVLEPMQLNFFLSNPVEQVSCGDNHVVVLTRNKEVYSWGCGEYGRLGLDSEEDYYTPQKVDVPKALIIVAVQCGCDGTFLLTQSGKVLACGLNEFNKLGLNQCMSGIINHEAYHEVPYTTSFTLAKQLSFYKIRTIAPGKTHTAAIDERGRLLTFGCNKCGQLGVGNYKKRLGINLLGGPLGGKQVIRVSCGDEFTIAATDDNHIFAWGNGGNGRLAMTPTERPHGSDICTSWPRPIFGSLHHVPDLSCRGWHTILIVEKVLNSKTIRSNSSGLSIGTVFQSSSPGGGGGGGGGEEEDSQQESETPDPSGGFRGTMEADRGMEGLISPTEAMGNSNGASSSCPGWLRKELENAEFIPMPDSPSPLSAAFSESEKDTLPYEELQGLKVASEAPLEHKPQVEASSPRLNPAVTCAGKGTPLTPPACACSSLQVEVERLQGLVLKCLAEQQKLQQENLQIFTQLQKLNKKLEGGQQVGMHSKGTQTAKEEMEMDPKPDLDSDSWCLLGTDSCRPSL
The note with it: at 1 µM.

Experiment [2] deals with Serine/threonine-protein kinase PLK1 (Homo sapiens) (UniProt P53350). The note with it: at 0.1 µM.
For experiment [3] the target is unchanged. To be noted: at 1 µM.
In experiment [4] the target is T2, Dual specificity protein kinase TTK (Homo sapiens) (UniProt P33981).
T2 sequence (whole entry): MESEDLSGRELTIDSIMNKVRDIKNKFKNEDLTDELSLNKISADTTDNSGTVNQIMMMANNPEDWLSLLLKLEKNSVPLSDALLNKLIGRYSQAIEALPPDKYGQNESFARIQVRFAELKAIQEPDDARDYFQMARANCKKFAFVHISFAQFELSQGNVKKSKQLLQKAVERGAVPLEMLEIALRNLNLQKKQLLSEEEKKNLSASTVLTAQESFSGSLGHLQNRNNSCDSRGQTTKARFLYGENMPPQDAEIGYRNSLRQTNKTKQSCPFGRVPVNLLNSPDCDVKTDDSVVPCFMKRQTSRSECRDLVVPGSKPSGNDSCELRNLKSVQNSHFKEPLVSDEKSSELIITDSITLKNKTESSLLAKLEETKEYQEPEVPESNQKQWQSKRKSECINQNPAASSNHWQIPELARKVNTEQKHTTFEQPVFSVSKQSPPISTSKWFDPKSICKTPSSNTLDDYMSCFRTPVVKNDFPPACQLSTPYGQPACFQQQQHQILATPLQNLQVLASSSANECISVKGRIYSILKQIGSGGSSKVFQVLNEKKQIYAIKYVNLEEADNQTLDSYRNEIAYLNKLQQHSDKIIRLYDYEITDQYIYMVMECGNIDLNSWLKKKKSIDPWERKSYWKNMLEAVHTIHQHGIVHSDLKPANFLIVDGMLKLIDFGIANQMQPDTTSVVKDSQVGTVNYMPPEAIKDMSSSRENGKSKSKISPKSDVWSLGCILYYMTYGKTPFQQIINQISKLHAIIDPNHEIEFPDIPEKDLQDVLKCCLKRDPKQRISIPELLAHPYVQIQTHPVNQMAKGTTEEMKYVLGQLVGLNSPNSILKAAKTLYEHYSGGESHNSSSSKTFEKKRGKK
The note with it: at 0.1 µM.

Experiment [5] has as its system T3, Receptor-type tyrosine-protein kinase FLT3 (Homo sapiens), P36888 [D835Y].
T3 sequence (whole entry): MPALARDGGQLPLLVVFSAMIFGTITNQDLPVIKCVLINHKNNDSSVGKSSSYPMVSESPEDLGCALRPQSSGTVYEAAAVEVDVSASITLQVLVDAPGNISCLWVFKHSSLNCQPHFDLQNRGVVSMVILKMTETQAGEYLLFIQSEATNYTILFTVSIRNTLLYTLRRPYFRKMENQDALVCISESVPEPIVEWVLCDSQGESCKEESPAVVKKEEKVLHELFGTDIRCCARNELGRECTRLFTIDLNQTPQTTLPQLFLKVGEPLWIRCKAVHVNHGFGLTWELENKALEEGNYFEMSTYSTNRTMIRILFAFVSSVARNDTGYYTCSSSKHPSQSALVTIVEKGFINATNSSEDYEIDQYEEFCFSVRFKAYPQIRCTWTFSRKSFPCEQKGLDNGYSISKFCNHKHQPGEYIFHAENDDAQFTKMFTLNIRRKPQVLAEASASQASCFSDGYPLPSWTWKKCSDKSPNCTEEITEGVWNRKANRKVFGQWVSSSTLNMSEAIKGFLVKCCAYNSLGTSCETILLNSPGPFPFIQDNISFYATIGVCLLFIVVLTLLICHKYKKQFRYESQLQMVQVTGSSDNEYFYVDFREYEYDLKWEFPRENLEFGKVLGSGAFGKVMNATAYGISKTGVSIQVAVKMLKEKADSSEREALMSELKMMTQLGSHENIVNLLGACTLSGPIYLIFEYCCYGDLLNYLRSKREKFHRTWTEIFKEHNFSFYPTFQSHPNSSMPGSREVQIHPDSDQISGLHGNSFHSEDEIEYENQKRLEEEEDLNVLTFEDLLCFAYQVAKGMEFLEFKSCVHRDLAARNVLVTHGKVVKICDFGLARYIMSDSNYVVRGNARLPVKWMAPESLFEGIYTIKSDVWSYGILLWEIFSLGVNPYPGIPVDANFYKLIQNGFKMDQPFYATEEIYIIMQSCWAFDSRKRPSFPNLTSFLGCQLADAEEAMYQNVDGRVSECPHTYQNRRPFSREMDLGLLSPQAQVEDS
The note with it: at 1 µM.

The target of experiment [6] is Vascular endothelial growth factor receptor 3 (Homo sapiens) (UniProt P35916). To be noted: at 0.1 µM.
The target is the same in experiment [7]. The note with it: at 1 µM.
The target in experiment [8] is Macrophage colony-stimulating factor 1 receptor (Homo sapiens) (UniProt P07333). To be noted: at 0.1 µM.
Experiment [9] has the same target. To be noted: at 1 µM.
Experiment [10] addresses Tyrosine-protein kinase Fyn (Homo sapiens) (UniProt P06241). The note with it: at 0.1 µM.
Experiment [11] has the same target. To be noted: at 1 µM.
Experiment [12] addresses Tyrosine-protein kinase HCK (Homo sapiens) (UniProt P08631). To be noted: at 0.1 µM.
For experiment [13] the target is unchanged. The note with it: at 1 µM.
The target in experiment [14] is Insulin-like growth factor 1 receptor (Homo sapiens) (UniProt P08069). The note with it: at 0.1 µM.
The target is the same in experiment [15]. To be noted: at 1 µM.
Experiment [16] has as its target Insulin receptor (Homo sapiens) (UniProt P06213). The note with it: at 0.1 µM.
The target is the same in experiment [17]. To be noted: at 1 µM.
Experiment [18] deals with Insulin receptor-related protein (Homo sapiens) (UniProt P14616). To be noted: at 0.1 µM.
Experiment [19] has the same target. The note with it: at 1 µM.
Experiment [20] has as its target T4, Tyrosine-protein kinase ITK/TSK (Homo sapiens) (UniProt Q08881).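 Note: mean percent inhibition of ITK from the GSK PKIS screen.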
T4 sequence (whole entry): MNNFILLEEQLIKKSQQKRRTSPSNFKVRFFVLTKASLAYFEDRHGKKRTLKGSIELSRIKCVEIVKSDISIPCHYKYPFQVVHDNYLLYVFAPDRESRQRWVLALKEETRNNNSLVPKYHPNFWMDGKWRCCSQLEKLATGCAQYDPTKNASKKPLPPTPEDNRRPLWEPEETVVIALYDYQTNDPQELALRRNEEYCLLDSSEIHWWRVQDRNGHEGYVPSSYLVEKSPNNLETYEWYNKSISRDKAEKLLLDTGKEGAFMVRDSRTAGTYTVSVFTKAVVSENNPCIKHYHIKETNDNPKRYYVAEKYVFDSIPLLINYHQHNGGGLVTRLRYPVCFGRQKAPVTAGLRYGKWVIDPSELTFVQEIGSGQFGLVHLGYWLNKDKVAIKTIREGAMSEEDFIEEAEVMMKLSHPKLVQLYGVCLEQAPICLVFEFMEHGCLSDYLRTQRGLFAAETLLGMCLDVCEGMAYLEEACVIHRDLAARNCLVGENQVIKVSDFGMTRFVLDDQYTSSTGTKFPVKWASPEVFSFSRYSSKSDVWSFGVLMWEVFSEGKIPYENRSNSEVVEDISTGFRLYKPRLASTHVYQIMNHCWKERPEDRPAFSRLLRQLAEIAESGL
The note with it: at 0.1 µM.

Chain of Tyrosine-protein kinase HCK (Homo sapiens) (P08631 2-526 limits assumed): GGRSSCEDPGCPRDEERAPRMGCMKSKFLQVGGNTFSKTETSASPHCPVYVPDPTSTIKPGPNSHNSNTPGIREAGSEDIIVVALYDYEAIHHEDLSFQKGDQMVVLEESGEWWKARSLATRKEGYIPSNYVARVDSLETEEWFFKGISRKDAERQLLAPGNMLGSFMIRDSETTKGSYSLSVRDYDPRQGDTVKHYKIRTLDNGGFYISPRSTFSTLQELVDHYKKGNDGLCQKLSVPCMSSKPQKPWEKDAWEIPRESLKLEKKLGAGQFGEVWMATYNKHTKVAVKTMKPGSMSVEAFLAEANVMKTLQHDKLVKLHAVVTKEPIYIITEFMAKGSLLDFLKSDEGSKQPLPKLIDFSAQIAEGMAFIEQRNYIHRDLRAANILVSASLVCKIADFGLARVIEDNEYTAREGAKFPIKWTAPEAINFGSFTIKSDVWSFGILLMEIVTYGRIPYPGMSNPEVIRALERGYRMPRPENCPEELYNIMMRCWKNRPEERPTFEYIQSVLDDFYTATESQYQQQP
Chain of Vascular endothelial growth factor receptor 3 (Homo sapiens) (P35916 whole entry): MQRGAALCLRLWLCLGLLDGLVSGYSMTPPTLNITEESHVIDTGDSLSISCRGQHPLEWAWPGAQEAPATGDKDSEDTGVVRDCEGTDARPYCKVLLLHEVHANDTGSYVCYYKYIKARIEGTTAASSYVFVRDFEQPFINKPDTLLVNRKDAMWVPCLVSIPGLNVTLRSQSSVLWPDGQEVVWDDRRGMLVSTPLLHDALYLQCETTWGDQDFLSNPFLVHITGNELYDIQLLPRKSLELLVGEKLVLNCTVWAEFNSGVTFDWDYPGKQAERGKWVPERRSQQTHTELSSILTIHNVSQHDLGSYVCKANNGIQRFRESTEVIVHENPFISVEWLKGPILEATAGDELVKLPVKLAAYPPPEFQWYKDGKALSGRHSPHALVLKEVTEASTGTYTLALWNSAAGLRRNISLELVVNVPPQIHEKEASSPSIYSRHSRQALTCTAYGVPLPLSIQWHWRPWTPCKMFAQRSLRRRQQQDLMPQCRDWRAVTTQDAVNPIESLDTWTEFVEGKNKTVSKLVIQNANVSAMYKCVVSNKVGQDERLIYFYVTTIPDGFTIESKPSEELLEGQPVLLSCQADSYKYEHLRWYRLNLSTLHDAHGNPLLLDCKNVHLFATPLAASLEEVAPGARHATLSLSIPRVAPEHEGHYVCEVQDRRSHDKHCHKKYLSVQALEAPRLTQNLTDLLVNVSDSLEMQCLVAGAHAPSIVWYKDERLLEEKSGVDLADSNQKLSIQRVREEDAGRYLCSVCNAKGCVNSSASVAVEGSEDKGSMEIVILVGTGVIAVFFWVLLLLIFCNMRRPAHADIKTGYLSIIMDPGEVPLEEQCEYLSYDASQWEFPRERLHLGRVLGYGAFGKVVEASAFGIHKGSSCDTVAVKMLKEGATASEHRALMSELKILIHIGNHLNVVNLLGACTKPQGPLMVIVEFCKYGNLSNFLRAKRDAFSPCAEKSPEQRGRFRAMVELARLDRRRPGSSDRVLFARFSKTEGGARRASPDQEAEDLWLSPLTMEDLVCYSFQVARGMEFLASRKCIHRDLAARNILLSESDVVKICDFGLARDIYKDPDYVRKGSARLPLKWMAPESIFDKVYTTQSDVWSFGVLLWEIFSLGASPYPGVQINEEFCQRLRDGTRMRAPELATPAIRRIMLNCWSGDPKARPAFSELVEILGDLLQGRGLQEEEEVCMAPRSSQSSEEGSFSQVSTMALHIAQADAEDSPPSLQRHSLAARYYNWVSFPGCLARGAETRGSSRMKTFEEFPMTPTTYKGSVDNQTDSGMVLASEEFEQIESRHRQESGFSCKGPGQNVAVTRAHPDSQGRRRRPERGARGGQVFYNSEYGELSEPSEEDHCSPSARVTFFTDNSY
Chain of Insulin receptor-related protein (Homo sapiens) (P14616 27-742 limits assumed): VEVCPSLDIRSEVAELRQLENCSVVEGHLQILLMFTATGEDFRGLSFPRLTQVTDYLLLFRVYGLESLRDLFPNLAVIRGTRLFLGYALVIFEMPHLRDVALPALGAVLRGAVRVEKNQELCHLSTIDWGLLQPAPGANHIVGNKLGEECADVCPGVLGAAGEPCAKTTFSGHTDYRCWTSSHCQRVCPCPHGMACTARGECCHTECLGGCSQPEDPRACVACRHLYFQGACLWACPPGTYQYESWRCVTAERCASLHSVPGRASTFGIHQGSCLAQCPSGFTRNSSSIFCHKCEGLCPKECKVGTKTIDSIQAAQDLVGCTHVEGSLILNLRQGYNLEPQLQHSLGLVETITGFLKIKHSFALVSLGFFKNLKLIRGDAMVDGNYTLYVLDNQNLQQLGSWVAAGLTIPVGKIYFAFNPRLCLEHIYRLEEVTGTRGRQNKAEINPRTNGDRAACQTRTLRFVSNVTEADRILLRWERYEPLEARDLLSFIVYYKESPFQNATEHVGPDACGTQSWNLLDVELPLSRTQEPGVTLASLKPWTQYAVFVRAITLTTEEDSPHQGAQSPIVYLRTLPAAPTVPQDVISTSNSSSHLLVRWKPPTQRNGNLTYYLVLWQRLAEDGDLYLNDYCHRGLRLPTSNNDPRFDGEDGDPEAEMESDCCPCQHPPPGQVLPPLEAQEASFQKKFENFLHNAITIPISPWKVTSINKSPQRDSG
Chain of Insulin receptor-related protein (Homo sapiens) (P14616 747-1297 limits assumed): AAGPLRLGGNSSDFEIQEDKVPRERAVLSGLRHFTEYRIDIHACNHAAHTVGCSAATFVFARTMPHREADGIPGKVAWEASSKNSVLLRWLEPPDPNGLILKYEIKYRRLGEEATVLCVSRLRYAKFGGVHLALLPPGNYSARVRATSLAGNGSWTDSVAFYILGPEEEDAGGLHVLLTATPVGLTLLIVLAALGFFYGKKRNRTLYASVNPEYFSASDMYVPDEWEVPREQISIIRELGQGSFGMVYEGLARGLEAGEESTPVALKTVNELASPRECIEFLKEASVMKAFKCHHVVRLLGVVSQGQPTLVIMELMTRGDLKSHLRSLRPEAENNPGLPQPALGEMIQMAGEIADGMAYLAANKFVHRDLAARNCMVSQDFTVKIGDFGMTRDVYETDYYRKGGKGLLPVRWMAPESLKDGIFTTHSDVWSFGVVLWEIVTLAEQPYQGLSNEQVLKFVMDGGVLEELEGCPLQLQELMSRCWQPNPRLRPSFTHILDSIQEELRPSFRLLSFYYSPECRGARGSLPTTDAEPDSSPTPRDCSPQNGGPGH
Chain of Insulin receptor (Homo sapiens) (P06213 28-758 limits assumed): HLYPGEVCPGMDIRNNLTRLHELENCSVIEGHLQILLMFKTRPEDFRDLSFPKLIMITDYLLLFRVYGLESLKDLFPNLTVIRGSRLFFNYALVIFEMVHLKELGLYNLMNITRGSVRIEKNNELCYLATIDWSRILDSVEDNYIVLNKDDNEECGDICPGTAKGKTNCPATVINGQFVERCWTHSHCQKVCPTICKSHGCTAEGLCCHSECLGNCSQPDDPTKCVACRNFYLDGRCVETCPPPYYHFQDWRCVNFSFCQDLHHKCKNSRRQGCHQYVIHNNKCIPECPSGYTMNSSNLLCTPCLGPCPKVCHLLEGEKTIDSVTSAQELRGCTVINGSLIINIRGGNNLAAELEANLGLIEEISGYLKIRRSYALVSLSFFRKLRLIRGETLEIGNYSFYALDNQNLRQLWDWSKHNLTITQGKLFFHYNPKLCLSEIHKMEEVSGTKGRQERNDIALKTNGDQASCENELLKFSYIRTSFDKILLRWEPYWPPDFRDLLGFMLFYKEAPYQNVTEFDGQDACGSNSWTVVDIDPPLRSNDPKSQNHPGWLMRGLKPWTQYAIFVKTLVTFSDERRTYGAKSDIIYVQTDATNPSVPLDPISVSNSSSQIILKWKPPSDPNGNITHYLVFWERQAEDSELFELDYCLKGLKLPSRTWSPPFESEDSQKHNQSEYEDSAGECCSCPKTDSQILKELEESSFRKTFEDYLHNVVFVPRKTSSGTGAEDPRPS
Chain of Insulin receptor (Homo sapiens) (P06213 763-1382 limits assumed): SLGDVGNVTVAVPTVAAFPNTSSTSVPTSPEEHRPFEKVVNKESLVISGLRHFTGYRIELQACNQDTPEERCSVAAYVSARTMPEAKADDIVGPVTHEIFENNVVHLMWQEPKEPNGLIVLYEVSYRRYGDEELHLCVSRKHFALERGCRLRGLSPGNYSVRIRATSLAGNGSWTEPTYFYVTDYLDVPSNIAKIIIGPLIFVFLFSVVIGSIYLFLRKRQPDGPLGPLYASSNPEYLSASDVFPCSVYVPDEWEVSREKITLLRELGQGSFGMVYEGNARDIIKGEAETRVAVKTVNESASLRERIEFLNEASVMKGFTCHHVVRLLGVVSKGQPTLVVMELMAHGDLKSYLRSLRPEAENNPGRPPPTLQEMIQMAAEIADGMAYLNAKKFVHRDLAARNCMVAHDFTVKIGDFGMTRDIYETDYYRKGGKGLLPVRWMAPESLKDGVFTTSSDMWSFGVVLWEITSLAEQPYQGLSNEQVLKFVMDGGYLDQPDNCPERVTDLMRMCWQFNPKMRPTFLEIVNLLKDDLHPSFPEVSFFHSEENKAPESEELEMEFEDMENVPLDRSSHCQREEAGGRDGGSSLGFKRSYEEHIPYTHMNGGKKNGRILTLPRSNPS
Chain of Tyrosine-protein kinase Fyn (Homo sapiens) (P06241 2-537 limits assumed): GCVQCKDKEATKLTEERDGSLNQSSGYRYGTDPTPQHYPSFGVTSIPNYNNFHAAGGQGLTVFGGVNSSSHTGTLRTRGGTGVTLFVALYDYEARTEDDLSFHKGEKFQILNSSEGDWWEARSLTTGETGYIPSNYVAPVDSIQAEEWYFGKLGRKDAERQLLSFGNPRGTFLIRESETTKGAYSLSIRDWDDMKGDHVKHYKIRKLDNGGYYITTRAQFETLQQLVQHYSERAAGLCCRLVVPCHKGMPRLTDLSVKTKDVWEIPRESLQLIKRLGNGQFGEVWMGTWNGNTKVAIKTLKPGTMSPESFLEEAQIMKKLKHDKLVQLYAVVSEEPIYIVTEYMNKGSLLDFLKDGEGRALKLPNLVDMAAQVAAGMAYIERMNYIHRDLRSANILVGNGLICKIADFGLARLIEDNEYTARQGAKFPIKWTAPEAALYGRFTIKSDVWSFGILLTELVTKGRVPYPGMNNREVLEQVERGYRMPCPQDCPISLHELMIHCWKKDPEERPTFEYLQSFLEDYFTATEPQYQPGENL

With `Cc1cc(-c2ccccn2)cc(C)c1/C=C/c1cncc(-c2nn[nH]n2)c1`, the inhibition came to 5.99% in [1]; 5.02% in experiment [2]; 5.56% in experiment [3]; 11.3% in experiment [4]; 12% in experiment [5]; 9.28% in experiment [6]. Further, the inhibition in [7] came to 14.4%; in experiment [8], 1.45%; in experiment [9], 12.3%; in experiment [10], 4.53%; in experiment [11] it was 9.92%; in experiment [12] it was 7.16%. In addition, the inhibition in experiment [13] stood at 17.3%; in [14] it was 16.5%; in experiment [15], 10.9%; in experiment [16] it was 5.7%; in experiment [17], 5.57%; in experiment [18], 0.66%. The inhibition in experiment [19] is 2.24%; in experiment [20], 0.82%.

In the case of `Cc1nc(-c2ccccc2)n2nc(NCCCN3CCOCC3)ncc12`, the inhibition in experiment [1] was found to be 8.77%; in [2], 3.18%; in experiment [3] it was 3.22%; in [4], 6.18%; in experiment [5], 1.89%; in [6], 2.75%. Also, the inhibition in [7] was 2.24%; in experiment [8], 1.73%; in experiment [9], 10.9%; in [10], 1.73%; in [11], 4.98%; in experiment [12] it was 3.98%. In addition, the inhibition in experiment [13] is 4.67%; in experiment [14], 3.15%; in experiment [15], 1.6%; in [16] it was 0.32%; in experiment [17] it was 2.69%; in [18] it was -0.73%. The inhibition was 1.44% in [19] and 0.99% in experiment [20].

With `COc1cccc(-n2nc(C)c3c(N/N=C(\C)c4ccncc4)ncnc32)c1`, the inhibition was 2.13% in experiment [1]; -0.78% in [2]; 2.34% in experiment [3]; 2.35% in [4]; 1.49% in [5]; 1.67% in [6]. The inhibition in [7] was 1.25%; in [8] it was -1.96%; in experiment [9], 5.8%; in [10], 1.21%; in experiment [11] it was 4.54%; in experiment [12] it was 1.01%. Also, the inhibition is 3.38% in experiment [13]; -0.28% in [14]; 0.73% in experiment [15]; 2.42% in experiment [16]; 0.25% in experiment [17]; -2% in experiment [18]. Besides, the inhibition in [19] was -2.33%; in [20], 0.43%.

As a reminder, the inhibition is the drop in the measured response relative to a control, in per cent.

The values above are taken from ChEMBL document CHEMBL1961873, “Compounds: GSK PKIS; Assays: Nanosyn kinase panel” (2012).
